In the library only some 2.4% were active in any assay of this set; here they are far more common.
GLS inhibitor = qHTS for Inhibitors of Glutaminase (GLS); Glutaminase kidney isoform, mitochondrial (Homo sapiens), O94925; GLS enzymatic activity, qHTS titration; Potency, µM (highest dose often 45.5 µM), actives largely listed as inhibitors; 410,000 tested, 0.21% active
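hKGA in 45 mM KH2PO4 pH 8.2, 0.02% Tween-20 with pin-transferred compounds; 1 mM L-glutamine (stock) plus glutamate oxidase/HRP/Amplex Red coupling added. Fluorescence read initially and after 30 min at RT.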
POLH inh = qHTS for Inhibitors of Polymerase Eta | recombinant Pol eta, fluorescent DNA replication assay | DNA polymerase eta (Homo sapiens), Q9Y253 | Potency, µM (doses to about 114 µM), actives largely listed as inhibitors | 390,000 tested, 1.2% active
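Pol eta (10 nM) was preincubated with compounds for 15 min at room temperature, after which fluorescent replication substrate (50 nM final) was added to start the reaction. Fluorescence was read kinetically at 0 and 10 min.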
POLI inh = qHTS for Inhibitors of Polymerase Iota | DNA polymerase iota (Homo sapiens), Q9UNA4 | Potency, µM (series often up to 115 µM), actives largely listed as inhibitors | 390,000 tested, 1% active | Pol iota fluorescent replication assay, 10 min
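Fluorescent replication assay read twice, at 0 min and 10 min after adding 50 nM (final) substrate. Enzyme (10 nM) and compounds were first incubated 15 min at room temperature; enzyme-free buffer wells were negative controls.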
Pol kappa inh = qHTS for Inhibitors of Polymerase Kappa; purified Pol kappa, fluorescent DNA synthesis assay, 10 min; 400,000 tested, 0.53% active; Potency, µM (top dose mostly 107 µM), most hits filed as inhibitors; DNA polymerase kappa (Homo sapiens), Q9UBT6
Target sequence (Q9UBT6 whole entry, looked up): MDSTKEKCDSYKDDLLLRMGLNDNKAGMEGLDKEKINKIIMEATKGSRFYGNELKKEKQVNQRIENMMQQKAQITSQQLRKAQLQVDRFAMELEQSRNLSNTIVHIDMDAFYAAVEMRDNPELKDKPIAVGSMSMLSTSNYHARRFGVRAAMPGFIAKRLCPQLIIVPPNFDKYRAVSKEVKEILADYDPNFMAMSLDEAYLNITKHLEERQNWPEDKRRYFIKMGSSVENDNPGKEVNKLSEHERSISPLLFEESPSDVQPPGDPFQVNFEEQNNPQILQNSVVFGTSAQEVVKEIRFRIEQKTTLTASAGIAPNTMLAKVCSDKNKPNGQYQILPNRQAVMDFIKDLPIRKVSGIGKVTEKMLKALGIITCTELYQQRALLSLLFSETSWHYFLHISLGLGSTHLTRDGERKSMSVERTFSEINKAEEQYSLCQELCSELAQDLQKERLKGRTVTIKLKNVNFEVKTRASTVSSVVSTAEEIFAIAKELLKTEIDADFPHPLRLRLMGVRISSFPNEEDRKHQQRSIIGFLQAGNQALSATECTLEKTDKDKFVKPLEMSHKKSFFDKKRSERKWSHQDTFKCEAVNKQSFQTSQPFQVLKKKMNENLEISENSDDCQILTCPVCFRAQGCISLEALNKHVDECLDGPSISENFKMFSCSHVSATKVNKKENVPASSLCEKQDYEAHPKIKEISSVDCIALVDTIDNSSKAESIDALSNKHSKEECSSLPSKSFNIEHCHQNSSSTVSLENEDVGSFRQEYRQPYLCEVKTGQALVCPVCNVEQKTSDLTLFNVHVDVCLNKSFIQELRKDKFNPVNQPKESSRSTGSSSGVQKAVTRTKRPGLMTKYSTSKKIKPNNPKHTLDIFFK
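Kinetic fluorescence readout at 0 and 10 min followed reaction start with substrate at 50 nM final. Beforehand, enzyme (10 nM Pol kappa) stood 15 min with compound at room temperature; buffer-only wells were negative controls.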
POLB inh = qHTS Assay for Inhibitors of DNA Polymerase Beta; P06746; Pol beta primer extension/strand displacement, fluorescence kinetic; Potency, µM (series often up to 114 µM), actives largely listed as inhibitors; 340,000 tested, 1.3% active; AID 485314, 2010
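Human Pol beta at 10 nM; strand-displacement substrate 50 nM final. Compound exposure 15 min at room temperature before start, reaction 10 min at room temperature.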
APEX1 inh = qHTS Assay for Inhibitors of the Human Apurinic/apyrimidinic Endonuclease 1 (APE1). DNA repair nuclease/redox regulator APEX1 (Homo sapiens), P27695. recombinant APE1, TAMRA/BHQ-2 abasic DNA cleavage fluorescence. Potency, µM (titrated, usually from 65.8 µM), usual class: inhibitors. 350,000 tested, 0.35% active. AID 2517, 2012; also: nearly all actives have a fitted effect of over 55% in size
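Incision of a quenched TAMRA/BHQ-2 THF abasic-site duplex (50 nM) by 0.75 nM APE1, after 15 min compound preincubation, measured as fluorescence increase over three 60 s reads. Values normalized to buffer, DMSO and NSC13755 control wells.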
Hits are given with their value; . = inactive; ? = inconclusive; / = no result shown; [ ] = another dose, or the depositor's remark. Calls follow the shape of the dose curve; as a rule, active = well fitted curve in the direction sought with a large enough effect; inconclusive = small, poorly fitted or top-dose-only effect, or another doubt; inactive = no such curve, though single readings can be large; an effect the other way counts as inactive or inconclusive.

SMILES | GLS inhibitor | POLH inh | POLI inh | Pol kappa inh | POLB inh | APEX1 inh
Cc1cccc2cc(CN(CCCO)C(=O)Nc3ccc(Cl)cc3)c(=O)[nH]c12 | . | . | . | . | . | .
CCOc1ccc(-n2c(=S)sc3c(=O)[nH]c(SCC(=O)N4CCC(C)CC4)nc32)cc1 | 7.08µM | . | . | . | . | .
O=C(CN1C(=O)S/C(=C/c2ccncc2)C1=O)N1CCOCC1 | . | . | . | . | . | .
COC(=O)CCCC1=CC2=CC(=O)C(C)(OC(=O)c3cccs3)C(=O)C2=CN1CCCCO (stereo unspecified) | . | . | 22µM | . | . | .[12.4 µM]
O=c1c2ccccc2nc(/C=C/c2cccnc2)n1CCc1ccccc1 | ? | ? | 7.9µM | . | . | .
CCN(CC)c1ccc(/C=c2\sc3nnc(-c4ccccc4Cl)n3c2=O)cc1 | . | ? | . | . | . | .
CC1CCC/C(=N\Nc2ccc(Cl)c(C(=O)O)c2)C1 (stereo unspecified) | . | 8.9µM | ? | ? | 32µM | .
O=C(O)c1ccc2oc(=O)c(S(=O)(=O)c3ccc(F)cc3)cc2c1 | . | . | . | . | . | .
COc1ccc(N=c2oc3ccc(OC)cc3cc2-c2nc3ccccc3[nH]2)cc1 | . | . | . | . | . | .
Cc1nn(CC(=O)NCc2cccc(Br)c2)c(=O)c2c1sc1ccccc12 | . | . | . | . | 6.31µM | /
O=C(O)c1cc(N=Nc2c(O)ccc3ccccc23)cc(C(=O)O)c1 | . | 17.8µM | . | 20µM | . | ?
Cc1ccc(-n2c(-c3ccc(Cl)cc3Cl)n[nH]c2=S)cc1 | . | . | . | . | . | .
CCN1C/C(=C/c2ccc(N3CCOCC3)cc2)C(=O)/C(=C/c2ccc(N3CCOCC3)cc2)C1 | . | ? | 79.4µM | ? | ? | .
CN(C(=O)COC(=O)c1cc([N+](=O)[O-])ccc1N1CCOCC1)C1CCCCC1 | . | . | / | / | / | /
C=CC1=C(C)C2=CC3=NC(=C(CC(=O)[O-])C4=NC(=C(C)C4=C([O-])[O-])C=c4[n-]c(c(C)c4CC)=CC1=N2)C(CCC(=O)[O-])C3C.[Cu+2].[Na+].[Na+].[Na+] (stereo unspecified) | / | / | / | / | / | 0.4µM
O=C(COC(=O)Cc1ccc(F)cc1)NCc1ccco1 | . | ? | ? | ? | 22µM | ?
NC(=O)C1CCN(C2=C(NS(=O)(=O)c3ccccc3)C(=O)c3ccccc3C2=O)CC1 | . | . | . | . | . | .
O=C1C(=O)C(c2ccc(O)cc2O)Oc2cc(O)cc(O)c21 (stereo unspecified) | / | / | 10µM | 12.6µM | / | /
COc1ccccc1/C=C/c1nc2ccccc2o1 | / | / | . | . | / | /
N#Cc1ccccc1S(=O)(=O)N1CCN(C(=O)c2ccc(-n3cncn3)c([N+](=O)[O-])c2)CC1 | . | . | . | . | / | .
CCCOc1ccc(C2C(C(=O)c3ccc(C)o3)=C(O)C(=O)N2Cc2ccco2)cc1 (stereo unspecified) | . | . | ? | . | 40µM | .
CCn1c2ccccc2c2cc(/C=N/NC(=O)c3ccncc3)ccc21 | . | ? | . | . | 16µM | .
COc1ccc(Cl)cc1NC(=O)C1Cc2ccccc2CN1S(C)(=O)=O (stereo unspecified) | . | ? | 56.2µM | . | ? | .
COC(=O)CCC(=O)OC1(C)C(=O)C=C2C=C(C3CC3)N(CCCOC(C)C)C=C2C1=O (stereo unspecified) | . | 89µM | ? | . | . | .[12.4 µM]
c1ccc(CN=C2CCCc3ccccc3N2)cc1 | . | . | / | / | / | /
SMILES | GLS inhibitor | POLH inh | POLI inh | Pol kappa inh | POLB inh | APEX1 inh
O=C(Nc1ccccc1C(F)(F)F)Nc1c[nH]c(=O)[nH]c1=O | . | . | . | . | . | /
CNS(=O)(=O)c1ccc2nc(NC(=O)/C=C/c3ccco3)sc2c1 | . | . | 50µM | ? | ? | ?
COc1cc(/C=N\Nc2nncn2N)ccc1OC(C)=O | . | . | 7.1µM | . | . | .
OCC1CCCC(n2cnc3c(=S)nc[nH]c32)O1 (stereo unspecified) | . | . | . | . | . | .
CSc1nc(=O)[nH]nc1Sc1ccccc1 | . | 45µM | / | / | / | /
Cc1nc2ccc(S(=O)(=O)NCC(=O)N3CCN(c4ccccn4)CC3)cc2s1 | . | . | . | . | . | .
Cc1nc(-c2ccc(S(=O)(=O)Nc3ccc(Cl)c(C(F)(F)F)c3)cc2)co1 | . | . | . | . | . | /
COc1ccc(OC)c(NC(=O)CCn2cnnn2)c1 | . | . | . | . | . | /
CC(=O)Nc1nc(-c2ccccc2)cc(-c2ccco2)c1C#N | . | . | . | . | / | .
Cc1cc(S(=O)(=O)N2CCOCC2)ccc1OCC(=O)NCc1ccco1 | . | . | . | . | . | .
CC12CC3(C)CC(C)(C1)CC(NC(=O)N1CCCC1)(C2)C3 | . | . | . | . | . | .
NC(=O)c1ccsc1NC(=O)CS(=O)(=O)c1ccc(Cl)cc1 | . | . | . | . | . | .
CC1CCN(CC(=O)Nc2nc(-c3ccccc3)cs2)CC1 | . | . | . | . | . | .
O=C(NC1CCCCCC1)c1ccc(CS(=O)c2ccc(Br)cc2)o1 (stereo unspecified) | . | . | . | . | . | /
NS(=O)(=O)c1ccc(-c2ccc(/C=N/NC(=O)c3ccc([N+](=O)[O-])cc3)o2)cc1 | . | . | . | . | . | .
COc1cccc2c(N/N=C/c3ccc(O)c(O)c3)cc(C)nc12 | ? | . | ? | . | 20µM | .
COc1cc(NC(=O)Cc2ccccc2)ccc1NC(=O)Cc1ccccc1 | . | . | . | . | . | .
Cc1cc(-c2csc(NC(=O)C3=COCCO3)n2)c(C)n1C | . | . | ? | ? | / | .
CCOc1ccc(-n2c(=S)sc3c(=O)[nH]c(SCC(=O)NCc4ccco4)nc32)cc1 | . | 56.2µM | ? | . | 35.5µM | ?
Cc1ccc(C2=NN(C(=O)CCCC(=O)O)C(c3ccco3)C2)cc1 (stereo unspecified) | . | . | . | . | 89µM | .
CCCCC(NC(=O)c1ccc(C#N)cc1)C(=O)NCCC (stereo unspecified) | . | . | . | . | / | .

Screens from PubChem BioAssay.
